Laboratory results: PubChem BioAssay (NCATS)
Activity calls are given as the source filed them. Calls follow the shape of the full dose curve.

Assay: qHTS drug screen for cell cycle checkpoint inhibitors in PARPi-resistant BRCA-mutant ovarian cancer cell lines. (AID 1963452)
Conditions: PEO1/OlaR viability, CellTiter-Glo luminescence, 96 h, stronger effect = lower value
Description: Women's Malignancies Branch, Center for Cancer Research (CCR),
National Cancer Institute (NCI), National Institutes of Health (NIH), Bethesda, MD
Poly (ADP-ribose) polymerase inhibitors (PARPis) have changed the treatment paradigm in breast cancer gene (BRCA) - mutant high-grade serous ovarian carcinoma (HGSC). However, most patients eventually develop resistance to PARPis, highlighting an unmet need for improved therapeutic strategies. Using high-throughput drug screens, we identified ataxia telangiectasia and rad3-related protein/checkpoint kinase 1 (CHK1) pathway inhibitors as cytotoxic and further validated the activity of the CHK1 inhibitor (CHK1i) prexasertib in PARPi-sensitive and -resistant BRCA-mutant HGSC cells and xenograft mouse models. CHK1i monotherapy induced DNA damage, apoptosis, and tumor size reduction. We then conducted a phase 2 study (NCT02203513) of prexasertib in patients with BRCA-mutant HGSC. The treatment was well tolerated but yielded an objective response rate of 6% (1 of 17; one partial response) in patients with previous PARPi treatment. […] BRCA reversion mutation in previously PARPi-treated BRCA-mutant patients was not associated with resistance to CHK1i.
Among others, 1082 oncology drugs, both approved and investigational, were prioritized based on their status in clinical trial development. […] Drugs with average Z-AUC values less than -1.0 in all three cell lines were classified as "hits" resulting in 151 oncology drug hits. The screen also confirmed cross-resistance between olaparib and other PARPis (rucaparib, niraparib, and talazoparib) in PARPi-resistant PEO1/OlaR and PEO4.
[1] G. L. Lin, K. M. Wilson, M. Ceribelli, B. Z. Stanton, P. J. Woo, S. Kreimer, E. Y. Qin, X. Zhang, J. Lennon, S. Nagaraja, P. J. Morris, M. Quezada, S. M. Gillespie, D. Y. Duveau, A. M. Michalowski, P. Shinn, R. Guha, M. Ferrer, C. Klumpp-Thomas, S. Michael, C. McKnight, P. Minhas, Z. Itkin, E. H. Raabe, L. Chen, R. Ghanem, A. C. Geraghty, L. Ni, K. I. Andreasson, N. A. Vitanza, K. E.Warren, C. J. Thomas, M. Monje, Therapeutic strategies for diffuse midline glioma from high-throughput combination drug screening. Sci. Transl. Med. 11, (2019).
[2] T. M. Yamamoto, A. McMellen, Z. L. Watson, J. Aguilera, R. Ferguson, E. Nurmemmedov, T. Thakar, G. L. Moldovan, H. Kim, D. M. Cittelly, A. M. Joglar, E. P. Brennecke, H. Wilson, K. Behbakht, M. J. Sikora, B. G. Bitler, Activation of Wnt signaling promotes olaparib resistant ovarian cancer. Mol. Carcinog. 58, 1770 - 1782 (2019).
PROTOCOL TABLE (as described by Inglese J, Shamu CE and Guy RK. 2007)
SEQUENCE No. (e.g., 1, 2, 3, etc.); […] (e.g., Cells, Incubation, Reagent, etc.); VALUE; DESCRIPTION.
1; Compounds; 20nL; 1536-well white tissue culture-treated plates.
2; Cells; 5 uL; PEO1, PEO4, and PEO1/OlaR cells at 600 cells per well.
3; Incubation; 96 hr; 37C, 95% humidity, 5% CO2.
4; Reagent; 3 uL; CellTiter-Glo (Promega).
5; Incubation; 15 min; room temperature.
6; Detection; Luminescence, PHERAstar (BMG Labtech) plate reader.
NOTES (numbers refer to Sequence numbers above)
1. MIPE 5.0 compounds were acoustically dispensed by Echo Acoustic Liquid Handler (Beckman Coulter Life Sciences). Each compound was plated at an 11-point concentration range with 1:3 dilution. Bortezomib, a proteasome inhibitor (final concentration, 20 uM), was used as a positive.
2. PEO1, PEO4, and PEO1/OlaR were trypsinized and dispensed in 5 uLof growth medium using a Multidrop Combi dispenser at a density of 600 cells per well to allow compounds to be present during the exponential growth phase.
3. Plates were incubated for 96 hours at standard incubator conditions and covered by a stainless steel gasketed lid to prevent evaporation.
4. Three microliters of CellTiter-Glo (Promega) were added to each well.
5. Plates were incubated at room temperature for 15 min with a stainless-steel lid in place.
6. Luminescence readings were taken using PHERAstar (BMG Labtech). […]

[1] = measured here: PEO1 parental Z-AUC

Compound: CN(C)c1nc(N(C)C)nc(N(C)C)n1
- Z-AUC: 1.32 (inactive)
- Z-AUC [1]: 0.778
- Z-AUC (measured here: PEO4 Z-AUC): 0.807

Compound: Cc1ccccc1N1C(=O)c2cc(S(N)(=O)=O)c(Cl)cc2NC1C (configuration not stated)
- Z-AUC: -0.939 (inactive)
- Z-AUC [1]: -0.663
- Z-AUC (measured here: PEO4 Z-AUC): -0.859

Compound: NC(=O)NO
- Z-AUC: 1.41 (inactive)
- Z-AUC [1]: 1.02
- Z-AUC (measured here: PEO4 Z-AUC): 0.874

Compound: CC(C)Cc1ccc(C(C)C(=O)O)cc1 (configuration not stated)
- Z-AUC: 1.42 (inactive)
- Z-AUC [1]: 1.49
- Z-AUC (measured here: PEO4 Z-AUC): 1.2

Compound: CN(C)CCOC(c1ccccc1)c1ccccc1
- Z-AUC: -0.454 (inactive)
- Z-AUC [1]: 0.718
- Z-AUC (measured here: PEO4 Z-AUC): -0.44

Compound: NCCCCCC(=O)O
- Z-AUC: 1.55 (inactive)
- Z-AUC [1]: 1.11
- Z-AUC (measured here: PEO4 Z-AUC): 1.26

Compound: Clc1ccccc1C(c1ccccc1)(c1ccccc1)n1ccnc1
- Z-AUC: -0.839 (inactive)
- Z-AUC [1]: -1.06
- Z-AUC (measured here: PEO4 Z-AUC): -0.849

Compound: CN1CCC(=C2c3ccccc3CC(=O)c3sccc32)CC1
- Z-AUC: 1.25 (inactive)
- Z-AUC [1]: 1.46
- Z-AUC (measured here: PEO4 Z-AUC): 0.927

Compound: CC[N+](CC)(CC)CCOc1cccc(OCC[N+](CC)(CC)CC)c1OCC[N+](CC)(CC)CC
- Z-AUC: 0.722 (inactive)
- Z-AUC [1]: 0.846
- Z-AUC (measured here: PEO4 Z-AUC): 0.666

Compound: CS(=O)(=O)Nc1ccc([N+](=O)[O-])cc1Oc1ccccc1
- Z-AUC: 1.34 (inactive)
- Z-AUC [1]: 1.22
- Z-AUC (measured here: PEO4 Z-AUC): 1.35

Compound: Cn1ccc2cc3c(cc21)CCN3C(=O)Nc1cccnc1
- Z-AUC: 0.66 (inactive)
- Z-AUC [1]: 0.473
- Z-AUC (measured here: PEO4 Z-AUC): 0.355

Compound: CN1CCN(C2=Nc3cc(Cl)ccc3Nc3ccccc32)CC1
- Z-AUC: 0.802 (inactive)
- Z-AUC [1]: 0.75
- Z-AUC (measured here: PEO4 Z-AUC): 0.32

Compound: NCCc1cnc[nH]1
- Z-AUC: 0.48 (inactive)
- Z-AUC [1]: 0.383
- Z-AUC (measured here: PEO4 Z-AUC): 0.867

Compound: Cc1cc(C(C)(C)C)c(O)c(C)c1CC1=NCCN1
- Z-AUC: 1.21 (inactive)
- Z-AUC [1]: 0.68
- Z-AUC (measured here: PEO4 Z-AUC): 0.695
